{"source": "PubChem BioAssay (NCATS)", "note": "Results filed as inconclusive are left out. The source made the active and inactive calls. Calls come from the whole dose curve; as a rule, active = well fitted cell-killing curve with a large enough effect; inconclusive = small, poorly fitted or top-dose-only effect, or effect the other way; inactive = no such curve, though single readings can be large or run the other way. Potency is the fitted concentration of half-maximal effect.", "data": [{"assay": "Quantitative High-Throughput drug screen in 47 multiple myeloma cell lines against the NCATS MIPE library collection: PCM6_Riken cell viability assay (AID 1919870); note: nearly all actives have a fitted effect of over 30% in size", "conditions": "CellTiter-Glo ATP, 48 h; series mostly up to 45.8 µM", "source_text": "PI: Beverly A. Mock Ph.D.\nLaboratory of Cancer Biology and Genetics,\nCenter for Cancer Research, National Cancer Institute,\nNational Institute of Health, Bethesda, Maryland\nDrug resistance and disease progression are common in multiple myeloma (MM) patients, underscoring the need for new therapeutic combinations. […] We hypothesized that effective combinations would reduce MYC expression and enhance p16 activity. […] These preclinical data identify potentially useful drug combinations for evaluation in drug-resistant MM and reveal potential mechanisms of combined drug sensitivity.\nDescribed herein is the primary MIPE qHTS used to cherrypick compounds. Validated compounds were then further tested for potential synergistic activiy.\n[1] Peat TJ, Gaikwad SM, Dubois W, Gyabaah-Kessie N, Zhang S, Gorjifard S, Phyo Z, Andres M, Hughitt VK, Simpson RM, Miller MA, Girvin AT, Taylor A, Williams D, D'Antonio N, Zhang Y, Rajagopalan A, Flietner E, Wilson K, Zhang X, Shinn P, Klumpp-Thomas C, McKnight C, Itkin Z, Chen L, Kazandijian D, Zhang J, Michalowski AM, Simmons JK, Keats J, Thomas CJ, Mock BA. Drug combinations identified by high-throughput screening promote cell cycle transition and upregulate Smad pathways in myeloma. Cancer Lett. 2023 Aug 1;568:216284. doi: 10.1016/j.canlet.2023.216284. Epub 2023 Jun 24. PMID: 37356470; PMCID: PMC10408729.\nSEQUENCE No. (e.g., 1, 2, 3, etc.); […] (e.g., Cells, Incubation, Reagent, etc.); VALUE and DESCRIPTION.\n1; Cells; 5 uL; white, solid bottom 1536-well Greiner assay plate.\n2; Compounds; 23 nL; Kalypsis pin tool (Wako USA) equipped with a 1536-well pin head to transfer to the assay plates.\n3; Incubation; 48 hours; 37C incubation.\n4; Reagent;5uL; CellTiter Glo (Promega).\n5; Detector; 425V; Luminescence; Viewlux PerkinElmer.\nNOTES (numbers refer to Sequence numbers above)\n1. The cell-based screening methods employed in this study were like those previously published. Briefly, the corresponding myeloma cell lines were screened in 1,536-well plates with 500 cells, 5-uL per well for inhibition of cell viability (assessed by measuring ATP levels with CellTiterGlo).\n2. NCATS MIPE 4.0 library of approved and investigational drugs were added using the Kalypsis pin tool. Wells treated with DMSO only for 100% viability and media only for 0% viability were used as controls.\n3. The assay plates were covered and incubated for 48 hours in a 37C, 5% CO2 incubator with controlled humidity.\n4. After 48 hours, CellTilter-GloTM luminescent substrate mix (Promega) reagent was added to the assay plate and plates we incubated for 5 min at room temperature.\n5. Signal was measured as median relative luminescence units on a ViewLux (PerkinElmer) multiplate reader.\n[1] Heske CM, Davis MI, Baumgart JT, Wilson K, Gormally MV, Chen L, Zhang X, Ceribelli M, Duveau DY, Guha R, Ferrer M, Arnaldez FI, Ji J, Tran HL, Zhang Y, Mendoza A, Helman LJ, Thomas CJ. Matrix Screen Identifies Synergistic Combination of PARP Inhibitors and Nicotinamide Phosphoribosyltransferase (NAMPT) Inhibitors in Ewing Sarcoma. Clin Cancer Res. 2017 Dec 1;23(23):7301-7311. doi: 10.1158/1078-0432.CCR-17-1121. Epub 2017 Sep 12. PMID: 28899971; PMCID: PMC6636827.", "values": [{"smiles": "CC(C)(O)C(=O)Nc1ccc([N+](=O)[O-])c(C(F)(F)F)c1", "Potency": "8330 nM (active)"}, {"smiles": "Cc1ccccc1-n1c(Cn2cnc3c(N)ncnc32)nc2cccc(C)c2c1=O", "Potency": "1660 nM (active)"}, {"smiles": "C[C@@H]1CC[C@@]2(OC1)O[C@H]1C[C@H]3[C@@H]4CC=C5C[C@@H](O[C@@H]6O[C@H](CO)[C@@H](O[C@@H]7O[C@@H](C)[C@H](O)[C@@H](O)[C@@H]7O)[C@H](O)[C@@H]6O[C@@H]6O[C@@H](C)[C@H](O)[C@@H](O)[C@@H]6O)CC[C@]5(C)[C@@H]4CC[C@]3(C)[C@@H]1[C@H]2C", "Potency": "3320 nM (active)"}, {"smiles": "O=S(=O)(F)Cc1ccccc1", "Potency": "2640 nM (active)"}, {"smiles": "CC[C@@H]1[C@@H](C)O[C@@](O)([C@@H](C)[C@H](O)[C@H](C)[C@H]2OC(=O)C=CC=C[C@@H](C)[C@@H]([C@@H](C)[C@@H](O)[C@H](C)[C@@]3(O)C[C@H](O[C@H]4C[C@H](O)[C@H](O)[C@H](C)O4)[C@H](CC)[C@@H](C)O3)OC(=O)C=CC=C[C@@H]2C)C[C@H]1O[C@H]1C[C@H](O)[C@H](O)[C@H](C)O1", "Potency": "743 nM (active)"}, {"smiles": "COc1ccc2c(c[n+](C)c3c4cc5c(cc4ccc23)OCO5)c1OC", "Potency": "7430 nM (active)"}, {"smiles": "C[C@]12CC[C@H]3[C@@H](CCC4=CC(=O)CC[C@@]43C)[C@H]1CC[C@H]2OC(=O)CCC1CCCC1", "Potency": "inactive"}, {"smiles": "CC(C)(O)C=CC(=O)[C@](C)(O)[C@H]1[C@H](O)C[C@]2(C)[C@@H]3CC=C4[C@@H](C=C(O)C(=O)C4(C)C)[C@]3(C)C(=O)C[C@@]12C", "Potency": "29.6 nM (active)"}, {"smiles": "O=c1[nH]c2ccc(Cl)cc2c(N[C@@H]2CN3CCC2CC3)c1-c1nc2ccccc2[nH]1", "Potency": "166 nM (active)"}, {"smiles": "CC(C)N[C@@H]1CCn2c(=O)[nH]c3cccc(c32)[C@@H]1O", "Potency": "5260 nM (active)"}, {"smiles": "O=c1[nH]c2ccccc2n1C1CCN(Cc2ccc(-c3[nH]c4cc5ncnc5cc4nc3-c3ccccc3)cc2)CC1", "Potency": "13200 nM (active)"}, {"smiles": "O=C(O)CNC(=O)c1c(O)c2ccccc2n(Cc2ccccc2)c1=O", "Potency": "inactive"}, {"smiles": "CC[C@@H](C(N)=O)N1CCCC1=O", "Potency": "inactive"}, {"smiles": "C[C@]12Cc3cn[nH]c3C[C@@H]1CC[C@@H]1[C@H]2CC[C@@]2(C)[C@H]1CC[C@]2(C)O", "Potency": "inactive"}, {"smiles": "c1cc2c(cc1[C@H]1OC[C@H]3[C@H]1CO[C@H]3c1ccc3c(c1)OCO3)OCO2", "Potency": "inactive"}, {"smiles": "CCOP(=O)(OCC)C(C)NC(=O)N(CCCl)N=O", "note": "(stereo not given)", "Potency": "inactive"}, {"smiles": "CN1CCN(c2ccc([N+](=O)[O-])c3no[n+]([O-])c23)CC1", "Potency": "5900 nM (active)"}, {"smiles": "c1ccc2c(CN3CCNCC3)cccc2c1", "Potency": "inactive"}, {"smiles": "C[C@]12CC[C@@H]3[C@@H](CCC4=CC(=O)CC[C@@H]43)[C@@H]1CC[C@@H]2OC(=O)CCc1ccccc1", "Potency": "inactive"}, {"smiles": "O=C1CCC[C@@H]2[C@H]3CCCN4CCC[C@@H](CN12)[C@@H]34", "Potency": "inactive"}, {"smiles": "CC1=C(O)C(=O)C=C2C1=CC=C1[C@@]2(C)CC[C@@]2(C)[C@@H]3C[C@](C)(C(=O)O)CC[C@]3(C)CC[C@]12C", "Potency": "743 nM (active)"}, {"smiles": "CCCC[N+]1(C)[C@H]2CC(OC(=O)[C@H](CO)c3ccccc3)C[C@H]1[C@H]1O[C@H]12", "note": "(stereo not given in full)", "Potency": "inactive"}, {"smiles": "C[C@@H]1[C@H](O)[C@@H](C)C=CC=CCCC=CC=CC=CC=C[C@H](O[C@H]2O[C@@H](C)[C@H](O)[C@@H](N)[C@@H]2O)CC2O[C@](O)(C[C@@H](O)[C@H](O)CC[C@@H](O)C[C@@H](O)C[C@@H](O)CC(=O)O[C@H]1C)C[C@H](O)[C@H]2C(=O)O", "Potency": "inactive"}, {"smiles": "CO[C@H]1CCC(O[C@H]2C[C@H]([C@]3(C)CC[C@]4(C[C@H](O)[C@@H](C)[C@@H]([C@@H](C)C=C(C)C(=O)[C@H](C)C[C@H](C)C(=O)O)O4)O3)O[C@]3(O[C@@H]([C@H]4O[C@@](O)(CO)[C@H](C)C[C@H]4C)C[C@H]3C)[C@H]2C)O[C@H]1C", "note": "(stereo not given in full)", "Potency": "935 nM (active)"}, {"smiles": "COc1cc2cc(c1Cl)N(C)C(=O)C[C@H](OC(=O)C(C)C)[C@]1(C)O[C@H]1[C@H](C)[C@@H]1C[C@@](O)(NC(=O)O1)[C@H](OC)C=CC=C(C)C2", "Potency": "inactive"}, {"smiles": "CC=C(C)C(=O)N[C@@H](c1ccccc1)[C@@H](O)C(=O)O[C@H]1C[C@@]2(O)[C@@H](OC(=O)c3ccccc3)[C@@H]3[C@]4(OC(C)=O)CO[C@@H]4C[C@H](O)[C@@]3(C)C(=O)[C@H](OC(C)=O)C(=C1C)C2(C)C", "Potency": "inactive"}, {"smiles": "C=CCON=C(C[C@H]1O[C@@H]2O[C@]3(C)CC[C@@H]4[C@H](C)CC[C@@H]([C@H]1C)[C@@]24OO3)[C@H]1O[C@@H]2O[C@]3(C)CC[C@H]4[C@H](C)CC[C@@H]([C@@H]1C)[C@@]24OO3", "Potency": "526 nM (active)"}, {"smiles": "CC(C)(C)c1cc(C=C(C#N)C#N)cc(Br)c1O", "Potency": "18700 nM (active)"}, {"smiles": "C[C@@H]1O[C@@H](O[C@@H]2C=C3CC[C@@H]4[C@@H](CC[C@]5(C)[C@H](c6ccc(=O)oc6)CC[C@@]45O)[C@@]3(C)CC2)[C@H](O)[C@H](O)[C@H]1O", "Potency": "9.3 nM (active)"}, {"smiles": "C[C@]12CC[C@H]3[C@@H](CCC4=CC(=O)CC[C@@]43C)[C@H]1CC[C@H]2O", "Potency": "inactive"}, {"smiles": "CN(C)NC(=O)CCC(=O)O", "Potency": "20900 nM (active)"}, {"smiles": "CC(C)[C@H]1C(=O)N[C@H](CO)Cc2c[nH]c3cccc(c23)N1C", "Potency": "264 nM (active)"}, {"smiles": "CC1(N2CCC(n3c([C@@H]4CCCNC4)nc4ccccc43)CC2)CCCCCCC1", "Potency": "14800 nM (active)"}, {"smiles": "Cc1ccccc1-n1c(Cn2ncc3c(N)ncnc32)nc2cccc(C)c2c1=O", "Potency": "296 nM (active)"}, {"smiles": "C1=C2CCCN[C@H]2[C@@H]2C[C@H]1[C@@H]1CCCCN1C2", "Potency": "inactive"}, {"smiles": "CCc1c(C(=O)C(N)=O)c2c(OCC(=O)O)cccc2n1Cc1ccccc1", "Potency": "inactive"}, {"smiles": "CC1=NN=C(c2ccc(N)cc2)c2cc3c(cc2C1)OCO3", "Potency": "inactive"}, {"smiles": "COc1ccc(CC2NCCc3cc(OC)c(OC)cc32)cc1OC", "note": "(stereo not given)", "Potency": "8330 nM (active)"}, {"smiles": "CCN(CC)C(=O)c1ccc(C2=CC3(CCNCC3)Oc3cccc(O)c32)cc1", "Potency": "inactive"}, {"smiles": "CC=C(C)C(=O)O[C@H]1C(C)=C2[C@@H]3OC(=O)[C@@](C)(O)[C@@]3(O)[C@@H](OC(=O)CCC)C[C@](C)(OC(C)=O)[C@@H]2[C@@H]1OC(=O)CCCCCCC", "Potency": "11800 nM (active)"}]}]}
